Test results published in PubChem BioAssay AID1851 (National Center for Advancing Translational Sciences (NCATS), 2009).
Several values for one entry are separate records, joined by “and”; a condition that tells them apart may be missing. Equal entries are not always repeated. Among all 16,000 compounds or so, about 5,800 (36%) were called active. Inconclusive results (about 23%) are left out. The list shows a part of the results. A number with no mark means an inactive call. Calls follow the shape of the dose curve; as a rule, active = well fitted curve in the direction sought with a large enough effect; inconclusive = small, poorly fitted or top-dose-only effect, or effect the other way; inactive = no such curve, though single readings can be large or run the other way.
% is scaled to controls: 0 for no effect and ±100 for the full control effect.

These compounds were tested against Cytochrome P450 2C19 (Homo sapiens) (UniProt P33261) (assay: Cytochrome panel assay with activity outcomes). Settings: recombinant CYP, pro-luciferin dealkylation, luminescence, p450-cyp2c19; series mostly up to 57.1 µM.
Cytochrome P450 2C19 (Homo sapiens), sequence (P33261 whole entry, looked up): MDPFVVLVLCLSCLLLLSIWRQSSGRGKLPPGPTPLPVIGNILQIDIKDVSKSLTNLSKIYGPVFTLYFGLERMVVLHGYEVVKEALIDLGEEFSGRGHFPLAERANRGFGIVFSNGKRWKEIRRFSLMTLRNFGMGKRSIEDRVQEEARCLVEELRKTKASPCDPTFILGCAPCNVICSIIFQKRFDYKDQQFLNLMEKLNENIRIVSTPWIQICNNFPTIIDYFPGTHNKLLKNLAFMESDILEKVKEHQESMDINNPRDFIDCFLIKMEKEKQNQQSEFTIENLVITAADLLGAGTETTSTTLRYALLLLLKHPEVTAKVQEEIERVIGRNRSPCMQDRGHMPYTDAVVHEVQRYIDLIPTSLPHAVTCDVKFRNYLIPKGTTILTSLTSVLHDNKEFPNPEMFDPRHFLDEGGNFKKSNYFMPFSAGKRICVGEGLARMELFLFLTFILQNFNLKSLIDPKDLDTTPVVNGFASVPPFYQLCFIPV
O=C1c2ccccc2-c2ccc(N(Cc3ccc(Br)cc3)Cc3ccc(Br)cc3)cc21 showed an activity, negative = inhibition of -10.9% [at 11.4 µM].
For COc1ccc(NC(=S)Nc2ccccc2)cc1, the AC50 was 2 µM (active).
In the case of FC(F)(F)c1ccccc1-c1cncnc1NCc1cccnc1, the AC50 was 2.51 µM (active).
In the case of Cc1ccc(-n2ncc(N(C)C)c(Cl)c2=O)cc1, the AC50 was “inactive”.
C=CCNC(=O)c1cccn1-c1ccsc1C(=O)OC was tested, and the AC50 was “inactive”.
COc1ccc2oc(-c3ccc(C)c(NC(=O)CSc4ccc(Cl)cc4)c3)nc2c1 was tested, and the AC50 was 0.562 µM (active).
With O=S(=O)(c1ccccc1)N1CCC2(CC1)CN(Cc1ccccc1)C2 the AC50 was “inactive”.
CNC(=S)N1CCN(c2cccc(OC)c2)CC1 was tested, and the AC50 was 7.08 µM (active).
With NCCNC(=O)c1ccc(Cl)cc1 the AC50 was “inactive”.
O=C(O)c1cc2c(cc1S(=O)(=O)O)[C@H]1[C@@H]([C@H]3[C@H]2[C@@]2(Cl)C(Cl)=C(Cl)[C@]3(Cl)C2(Cl)Cl)[C@]2(Cl)C(Cl)=C(Cl)[C@@]1(Cl)C2(Cl)Cl was tested, and the activity, negative = inhibition was -16.5% [at 11.4 µM].
CN(C)c1ccc(-c2ccc3ncnc(N(C)C)c3c2)cc1 was tested, and the AC50 was “inactive”.
In the case of c1ccc(-c2nc(N3CCCCCC3)nc(-n3ccnc3)n2)cc1, the AC50 was 2 µM (active).
With c1ccc(C(c2ccccc2)N2CCC3(CCNCC3)CC2)cc1 the AC50 was 3.98 µM (active).
With O=C(NCCCN1CCOCC1)c1cc2c(s1)CSC2 the AC50 was “inactive”.
In the case of N#Cc1ccccc1NC(=O)Nc1cccs1, the AC50 was “inactive”.
CCOc1cc(/C=N/O)cc(Cl)c1OC was tested, and the AC50 was 20 µM (active).
With COc1cc(CNC(=O)CCCC/C=C\C(C)C)ccc1O the AC50 was 7.94 µM (active).
Cc1ccc(CN2CC34C=CC(O3)C(C(=O)NCc3ccc5c(c3)OCO5)C4C2=O)cc1 (configuration not stated) was tested, and the AC50 was 15.8 µM (active).
With CCCCCCCCCCCCCCCCCCNC(=O)OC[C@@H](COP(=O)([O-])OCC[n+]1ccsc1)OC the AC50 was “inactive”.
COC(=O)[C@@]1(Cc2ccc(OC)cc2)[C@@H]2C(=CC(=O)[C@H]2CC(=O)C(=O)N(C)C)CN1C(=O)c1ccccc1 was tested, and the AC50 was “inactive”.
With Cc1ccc(C)c(/C(O)=C2\C(=O)C(=O)N(Cc3cccnc3)C2c2cccnc2)c1 (configuration not stated) the AC50 was “inactive”.
CC(=O)Nc1ccc2c(c1)C(=Nc1ccc(C(=O)O)cc1)c1ccccc1-2 was tested, and the activity, negative = inhibition was 24.2% [at 11.4 µM].
In the case of c1ccc(CN(CC2=NCCN2)c2ccccc2)cc1, the AC50 was “inactive”.
With O=C(NCCCN1CCN(C2CCCCC2)CC1)Nc1ccccc1C(F)(F)F the AC50 was “inactive”.
CCCNC(=O)OC[C@@H]1O[C@H](CCO/N=C2\c3cc(OC)ccc3O[C@H](c3cccc(OC)c3)[C@H]2O)C=C[C@@H]1Oc1ccc(OC)cc1 was tested, and the AC50 was 1.58 µM (active).
With COC(=O)c1sccc1NC(=O)c1cc(-c2cc(C)ccc2C)nc2ccccc12 the AC50 was 2.51 µM (active).
O=C(O)CCC(=O)N1CCN(c2ccccn2)CC1 was tested, and the AC50 was “inactive”.
For COCCN1C(=O)c2ccccc2C(C(=O)Nc2ccc3c(c2)OCCO3)C1c1ccc(F)cc1 (configuration not stated), the AC50 was 28.2 µM (active).
O=S(=O)(c1ccccc1)N1CCC[C@@]2(CCN(C(c3ccccc3)c3ccccc3)C2)C1 was tested, and the AC50 was “inactive”.
With O=C(c1cccc(F)c1)N1CCC2(CCCN(Cc3ccccc3)C2)CC1 the AC50 was “inactive”.
For CCCCCCC(C)n1cc(C(C)=O)c(=O)[nH]c1=O (configuration not stated), the AC50 was 15.8 µM (active).
For COc1ccccc1C1=NOC(COC(=O)c2ccc3ccccc3n2)C1 (configuration not stated), the AC50 was 15.8 µM (active).
c1ccc(CCNc2ccccn2)nc1 showed an activity, negative = inhibition of 10.5% [at 11.4 µM].
In the case of CCOC(=O)N/N=C1/C[C@@H](O)[C@@H](O)[C@@H]2[C@@H]3C(=O)N(C(C)(C)C)C(=O)[C@H]3CC[C@H]12, the activity, negative = inhibition was 1.59% [at 11.4 µM].
For CCC/C=C(\CCC)C(NC(=O)c1cccs1)c1ccc(C(F)(F)F)cc1 (configuration not stated), the AC50 was 0.316 µM (active).
For OC(CN1CCCCC1)CN1CCCCC1, the AC50 was “inactive”.
For Cc1cccc(C)c1OC[C@H](C)N, the AC50 was “inactive”.
In the case of COc1cc(/C=N\NC(=O)C2C(=O)NCC2c2ccccc2)cc(OC)c1O (configuration not stated), the AC50 was “inactive”.
C[N+](C)(C)CCCCCC[N+](C)(C)C was tested, and the AC50 was “inactive”.
In the case of CCOC(=O)c1c(NC(=O)c2c(Br)cnn2C)c(C#N)nn1-c1ccccc1, the AC50 was 11.2 µM (active).
With Cc1nnc(SCC(=O)N2CC(=O)Nc3ccccc32)n1Cc1ccccc1 the AC50 was “inactive”.
With CN(C)CCNS(=O)(=O)N(C)C the activity, negative = inhibition was 0.116% [at 11.4 µM].
CC(C)Oc1ccc2ccccc2c1C=O was tested, and the AC50 was 10 µM (active).
In the case of CN1CCc2cc(Cl)c(O)cc2[C@@H](c2ccccc2)C1, the AC50 was “inactive”.
In the case of CN(C)c1ncnc2ccc(-c3ccccc3C(F)(F)F)cc12, the AC50 was 3.98 µM (active).
In the case of O=C1C2Sc3[nH]c(=O)sc3C(c3ccccc3)C2C(=O)N1c1ccccc1 (configuration not stated), the AC50 was 2.24 µM (active).
O=C1C[C@@H](O)[C@@H](O)[C@H]2[C@@H]3C(=O)N(C[C@@H]4CCCO4)C(=O)[C@@H]3CC[C@H]12 was tested, and the activity, negative = inhibition was 43.9% [at 11.4 µM] and 16.6% [at 11.4 µM].
For CC(C)CN1CCC2(CC1)CCN(C(=O)c1cccn1C)CC2, the AC50 was “inactive”.
In the case of O=C1CC(NCCC2=CCCCC2)C(=O)N1c1cccc(Cl)c1Cl (configuration not stated), the AC50 was 4.47 µM (active).
O=C1CCCC=C1[C@H](CCc1ccccc1)OC(=O)c1ccc(Br)cc1 was tested, and the AC50 was 1.58 µM (active).
CCOC(=O)N/N=C/c1ccc(F)cc1 was tested, and the AC50 was “inactive”.
In the case of COc1ncnc(NS(=O)(=O)c2ccc(N)cc2)c1OC, the AC50 was “inactive”.
In the case of COC(=O)C1=C(NC(=O)c2cccc(OC)c2)CCS1, the AC50 was 14.1 µM (active).
CCOC(=O)c1cnn(CCOC(=O)C(C)(C)C)c1NC(=O)C(C)(C)C was tested, and the AC50 was 14.1 µM (active).
For COC(=O)c1cc2c(ccn2-c2ccc(F)cc2)n1CC(C)C, the AC50 was 3.16 µM (active).
For CCn1cc(-c2nnnn2-c2ccc(Cl)cc2)c(=O)c2ccccc21, the AC50 was 17.8 µM (active).
For CCOC(=O)n1c(=O)n(Cc2ccccc2Cl)c2ccccc21, the AC50 was 0.282 µM (active).
For CCc1ccc(NC(=O)c2cc(C(C)C)on2)cc1, the AC50 was “inactive”.
In the case of CCOc1ccc(C(CC(=O)O)NC(=O)COc2ccccc2)cc1 (configuration not stated), the AC50 was “inactive”.
In the case of C(=N\Nc1nc(Nc2ccccc2)nc(N2CCOCC2)n1)/c1c[nH]c2ccccc12, the AC50 was 8.91 µM (active).
CCn1cc(C(=O)O)c(=O)c2cc(F)c(N3CCN[C@@H](C)C3)c(F)c21 was tested, and the AC50 was “inactive”.
COc1ccc(/C=N/NC(=O)c2cccc([N+](=O)[O-])c2)cc1OS(=O)(=O)c1ccc(C)cc1 was tested, and the AC50 was 3.16 µM (active).
With CCC1CCCCN1CCn1c(=S)[nH]c2cc(OC)c(OC)cc2c1=O (configuration not stated) the AC50 was “inactive”.
With CNC(=O)[C@@H]1O[C@@H](n2cnc3c(NCc4ccc(N)cc4)ncnc32)[C@@H](O)[C@H]1O the AC50 was “inactive”.
Cc1ccc(C(C(=O)NC2CCCCC2)N2CCN(C(=O)c3ccco3)CC2)cc1 (configuration not stated) was tested, and the AC50 was 8.91 µM (active).
Compound NS(=O)(=O)c1cc2c(cc1Cl)N[C@@H](C(Cl)Cl)NS2(=O)=O has an activity, negative = inhibition of 4.71% [at 25.6 µM].
Cc1ccccc1S(=O)(=O)c1c(C)cc(-c2ccccc2)[nH]c1=O was tested, and the AC50 was “inactive”.
For CC(C)(C)NC(=O)CSC(=Nc1ccc(F)cc1)NC#N, the AC50 was 2.82 µM (active).
In the case of CCOC(=O)Cc1csc(NC(=O)c2c(-c3c(Cl)cccc3Cl)noc2C)n1, the AC50 was 3.55 µM (active).
CC(C)C(=O)Nc1ccc(C(=O)NNC(=O)C(c2ccccc2)c2ccccc2)cc1 was tested, and the AC50 was “inactive”.
For CC1CCC(=NNC(=O)Cc2ccccc2)CC1 (configuration not stated), the AC50 was 25.1 µM (active).
For O=C(NCCCN1CCc2ccccc2C1)C1CCN(S(=O)(=O)N2CCCC2)CC1, the AC50 was “inactive”.
O=c1oc2c(CN3CCOCC3)c(O)ccc2c2ccccc12 was tested, and the AC50 was 14.1 µM (active).
With CO[C@H]1COC(=O)C/C=C\[C@H](C)[C@H](OC)COC(=O)[C@@H](C)COC(=O)C/C=C\[C@@H]1C the activity, negative = inhibition was -8.22% [at 11.4 µM] and -6.35% [at 11.4 µM].
With CCc1ccc(NC(=O)CSc2nc3cc(C(=O)OC)ccc3c(=O)n2Cc2ccco2)cc1 the AC50 was “inactive”.
For COc1ccc(Nc2cc(=O)n(C3CCCCC3)c(=O)[nH]2)c(OC)c1, the AC50 was 10 µM (active).
In the case of COc1cccc(NC(=S)N(CCc2nc3cc(C)c(C)cc3[nH]2)Cc2cccnc2)c1, the AC50 was 3.98 µM (active).
CCn1cc(C(=O)O)c(=O)c2cnc(N3CCNCC3)nc21 was tested, and the AC50 was “inactive”.
C[C@@H](CN(C)C)CN1c2ccccc2CCc2ccccc21 was tested, and the AC50 was “inactive”.
CC(C)OC(=O)CN1CCN(C2c3ccccc3-c3ccccc32)CC1 was tested, and the AC50 was 7.08 µM (active).
For CCCCn1nnnc1SCC(=O)c1cc(Cl)ccc1OC, the AC50 was 0.0708 µM (active).
With COc1ccc(CCn2c(=N)c(C(=O)NCc3ccco3)cc3c(=O)n4ccccc4nc32)cc1 the AC50 was 11.2 µM (active).
With CCN1CCC[C@H]1CNC(=O)c1c(OC)ccc(Br)c1OC the AC50 was “inactive”.
CC(C)CO/N=C1/C[C@@H](O)[C@@H](O)[C@@H]2[C@@H]3C(=O)N(Cc4ccc5c(c4)OCO5)C(=O)[C@H]3CC[C@H]12 was tested, and the AC50 was 3.98 µM (active).
C/C(CCN1CCCCc2nc(C)c(C)cc21)=N\O[C@@H](C)CN1CCCc2nc(C)c(C)cc21 was tested, and the activity, negative = inhibition was 25.7% [at 11.4 µM].
In the case of CS(=O)(=O)Nc1cccc(-c2cncnc2-n2ccnc2)c1, the AC50 was “inactive”.
For CN(C)C(=O)c1ccc(-c2cncnc2NCc2cccnc2)cc1, the AC50 was 2.51 µM (active).
For O=C(OCCN1CCCCC1)c1c[nH]c2ccccc12, the AC50 was “inactive”.
With COc1ccc2nc3oc(C(=O)NCc4cccs4)cc3cc2c1 the AC50 was “inactive”.
C(/C=C\c1ccccc1)=Nc1ccc2c(c1)Cc1ccccc1-2 was tested, and the AC50 was 3.98 µM (active).
O=C(NC(NCc1ccccc1)C(Cl)(Cl)Cl)c1cccnc1 (configuration not stated) was tested, and the AC50 was 4.47 µM (active).
C[C@@H]1CCc2cc(F)cc3c(=O)c(C(=O)O)cn1c23 was tested, and the AC50 was “inactive”.
In the case of CNC(C)c1cc(OC)ccc1OC (configuration not stated), the AC50 was “inactive”.
With CCC(C)c1ccc(Nc2ncccc2C#N)cc1 (configuration not stated) the AC50 was 4.47 µM (active).
With C[N+](C)(CCCOc1ccccc1)c1ccccc1 the AC50 was “inactive”.
For Cc1ccc([C@@H](O)c2cnc(C)n2Cc2ccccc2)cc1, the AC50 was 1.26 µM (active).
With O=C(NCCc1ccc(Cl)cc1)Nc1cccc(Cl)c1 the AC50 was 0.891 µM (active).
In the case of N=c1sccn1CC(=O)Nc1cccc(Oc2ccccc2)c1, the AC50 was 15.8 µM (active).
For COc1ccc(CCN2C(=NC(=O)CCC(=O)O)SC3CS(=O)(=O)CC32)cc1 (configuration not stated), the AC50 was 14.1 µM (active).
O=C1CCCC=C1[C@@H](O)COCc1ccccc1 gave an activity, negative = inhibition of -32.2% [at 11.4 µM].
Cc1cc(C)c(NC(=O)C[C@H](CC(=O)O)c2cccc3ccccc23)c(C(=O)N2CCC3(CCCC3)CC2)c1 was tested, and the AC50 was “inactive”.
In the case of COc1ccc(-c2nc3cnc(N4CCNCC4)nc3n(Cc3cccs3)c2=O)cc1, the AC50 was “inactive”.
